Among the data in PubChem BioAssay (NCI) are growth values, retold here.

Compounds without any hit were thinned out: in the full panel of roughly 83,000, 20% have a hit.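 In brief: 96-well plates, 48 h treatment, single concentration, percent growth endpoint.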 Values without a mark were called inactive. Activity calls are given as the source filed them. The calls were made as follows: active = growth percent below 10; inactive = the rest.

The subject of the assay is NCI-H322M lung. Put plainly: NCI-60 one-dose screen, 48 h (100 = growth as untreated, 0 = no growth, -100 = all killed). The following applies: 10 µM unless noted.
For the compound `Cc1ccc(C(=O)Nc2cc(-n3cnc(F)c3)cc(C(F)(F)F)c2)cc1C#Cc1cnc2cccnn12`, the growth was 97.9%.

With `O=C(N/N=C/c1ccc(-c2cccc([N+](=O)[O-])c2)s1)c1[nH]c2ccc(Br)cc2c1-c1ccccc1`, the growth is 99.2%.

`Nc1cc2ccccc2c(=O)n1NC(=O)c1ccccc1`: the growth was 104%.

As for `C[C@@H]1[C@H]2C[C@@H](C[C@H]1NCc1nc3ccccc3n1C1CCCCCC1)C2(C)C`, the growth was 95.4%.

Regarding `COc1cc2cc(C(=O)N3C[C@@H](CCl)c4c3cc(OC(=O)N(CCC(=O)N3CCN(C)CC3)[C@H]3CCSSC3)c3ccccc43)[nH]c2c(OC)c1OC`, the growth was -23% (active).

`Cc1cn(-c2cc(NC(=O)c3ccc(C)c(-n4cc(-c5cnc6cccnn56)nn4)c3)cc(C(F)(F)F)c2)cn1`: the growth is 106%.

On to `Cn1cc(-c2cc(N)n3nc(-c4c[nH]c5ccc(F)cc45)cc3n2)c2cccnc21`, for which the growth was -37.5% (active).

As to `FC(F)(F)c1cc2c(Cl)ncnc2n1CCN1CCOCC1`, the growth was 74.9%.

As to `CCOC(=O)/C(F)=C/C1CC1C1CCN(C(=O)OC(C)(C)C)CC1` (stereo not drawn), the growth was 102%.

`O=C(Nc1ccc(-c2ccc3c(c2)NC(=O)/C3=C\c2ccc[nH]2)cc1)Nc1cccc(Cl)c1`: the growth was 14.1%.

As for `O=Cc1cncc(-c2ccc3ncnc(N4CCc5cc(F)c(Cl)cc54)c3c2)c1`, the growth was 0.287% (active).

For `Fc1ccc(F)c(CNc2nc(SCCN3CCOCC3)nc3c2cnn3CC(Cl)c2ccc(Br)cc2)c1` (stereo not drawn), the growth was 75.2%.

For `Cc1nc(N)ncc1-c1ccc2ncnc(N3CCc4cc(F)c(Cl)cc43)c2c1`, the growth was 28.7%.

For `O=C(Cn1c(/C=C/c2ccc([N+](=O)[O-])cc2)nc2ccccc2c1=O)Nc1ccccc1`, the growth is 67.2%.

For the compound `Nc1nc2cc(-c3ccc4ncnc(NCc5ccccc5)c4c3)ccc2o1`, the growth was -19.8% (active).

Turning to `COc1ccc(-c2nc3ccc(-c4nnc(SCc5ccccc5)o4)cc3[nH]2)cc1`, the growth is 0.722% (active).

As to `O=C(OCCOCCO)N(c1cccc(Br)c1)c1nc(SCCN2CCOCC2)nc2c1cnn2CC(Cl)c1ccc(Br)cc1` (stereo not drawn), the growth is 50.9%.

Consider `Oc1ccc(Cl)c(Nc2nc(SCCN3CCOCC3)nc3c2cnn3CC(Cl)c2ccc(Br)cc2)c1` (stereo not drawn), for which the growth is 92.8%.

For the compound `O=C1/C(=C/C=C/c2ccco2)SC(=S)N1CC(=S)C1C=CS(=O)(=O)C1` (stereo not drawn), the growth was 38.8%.

For `COC(=O)c1cc(C(=O)CBr)n2c1ccc1c3ccccc3ccc12`, the growth was 82.8%.

Turning to `Cc1ccc(-c2cc(C(=O)N=Nc3c(O)[nH]c4ccc(F)cc34)c3ccccc3n2)cc1`, the growth is 44.4%.

Consider `Nc1cc(-c2c[nH]c3ccc(F)cc23)nc2cc(-c3c[nH]c4ccccc34)nn12`, for which the growth is 30.2%.

`COc1cc(NC(=O)CSc2nnc(-c3ccc(-c4nc5ccc(Cl)cc5[nH]4)cc3)o2)cc(OC)c1OC`: the growth was 95.2%.

With `COc1ccc(C(=O)NNC(=O)CSc2nc3sc4c(c3c(=O)n2-c2ccc(Cl)cc2)CCCC4)cc1`, the growth is 73.5%.

For the compound `CN(CCSSCCN1CCOCC1)C(=O)Oc1cc2c(c3ccccc13)[C@H](CCl)CN2C(=O)c1cc2cc(OCCCN3CCC3)ccc2[nH]1`, the growth is -3.1% (active).

As to `O=C(Cc1c(-c2ccccc2[N+](=O)[O-])n(-c2ncnc3c2c(-c2ccccc2)c(-c2ccccc2)n3Cc2ccccc2)[nH]c1=O)c1ccc(Cl)c(Cl)c1`, the growth is 42.7%.

Take `O=C(c1ccc(Cl)cc1)C1[C@H](c2ccccc2Cl)[C@@H](c2ccccc2)NC12C(=O)Nc1ccc(Br)cc12` (stereo partly drawn): the growth was -47.3% (active).

Consider `Cc1cccc(-c2ccccc2Oc2ccc3nnc(Cl)n3n2)c1`, for which the growth was 99.9%.

For `CCC1(OC(=O)c2ccccc2SSCCOC(=O)CCCCC2SCC3NC(=O)NC32)C(=O)OCc2c1cc1n(c2=O)Cc2cc3ccccc3nc2-1` (stereo not drawn), the growth was 83.6%.

`COc1ccc(/C=C/c2nc3ccccc3n3c(-c4cccc([N+](=O)[O-])c4)nnc23)cc1`: the growth is 41%.

Regarding `Cc1ccc(C(=O)Nc2cc(-c3ccncc3)cc(C(F)(F)F)c2)cc1C#Cc1cnc2cccnn12`, the growth is 79%.

As for `COc1ccc(N=Nc2c(N)nn3c(N)c(C#N)c(-c4ccccc4)nc23)cc1`, the growth was 45.7%.

With `N#Cc1ccc(C(=O)NNC(=O)CSc2nc3sc4c(c3c(=O)n2-c2ccc(Cl)cc2)CCCC4)cc1`, the growth is 51.7%.

Regarding `CCCCCCCCc1ccc(C(=O)Nc2cccc(O)c2)cc1`, the growth was 95.9%.

On to `COc1ccc(/C=C/C(=O)c2ccc(OC)c(S(N)(=O)=O)c2)c(C(F)(F)F)c1`, for which the growth was -2.93% (active).

On to `C#CCN(C)CCCOc1ccc(N(CC)C(=O)c2cc(C(C)C)c(O)cc2O)cc1Cl`, for which the growth is 23.4%.

Take `CC1=C(C(=O)OCc2ccccc2)C(c2ccc(N(C)C)cc2)n2c(nc3ccccc32)N1` (stereo not drawn): the growth is 101%.

As for `Cc1ccc(C2CC(c3ccc(NC(=O)Nc4ccccc4)cc3)=NN2c2ccc(S(N)(=O)=O)cc2)cc1` (stereo not drawn), the growth is -96.5% (active).
